# Assay outcomes as filed in PubChem BioAssay.
# In the library only some 7.1% were active in any assay of this set; here they are far more common.
# IL1B secr inh: blocks inflammasome-driven IL-1 beta release | activity change, % at 57.5 µM | 360,000 compounds, 4.7% hits | AID 743279 | THP-1 LPS/ATP IL-1B secretion, AlphaLISA, 16 h; hits give low values; in the data active = activity change below about -50%; inconclusive = mostly about -30% to -49%
#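 Secreted IL-1B measured by AlphaLISA bead assay after 16 h compound exposure of THP-1 cells; compounds (final up to 57.5 uM) added 1 h before LPS (250 ng/mL) and ATP (1.25 mM) stimulation; lower signal means less secretion.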
# ATXN2 expr inh: reduces ATXN2 reporter expression in HEK-293 cells; Potency, µM (titrated, usually from 57 µM), actives largely listed as inhibitors; HEK-293 ATXN2-luciferase reporter, luminescence, 24 h; 360,000 compounds, 0.72% hits; also: nearly all actives have a fitted effect of over 55% in size
#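 qHTS (up to 57 uM final) was run with 24 h compound exposure of reporter cells at 37 °C. Each well was multiplexed: SteadyGlo luminescence measured ATXN2-luciferase expression after a fluorogenic Gly-Phe-AFC viability readout (25 uM final).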
# ATXN viability: cell viability loss in ATXN counter-screen; S2 cells (HEK-293 line with an ATXN2-luciferase reporter) viability, CellTiter-Fluor protease fluorescence, 24 h; Potency, µM (doses to about 56.7 µM), usual class: cytotoxic; 400,000 compounds, 0.49% hits; also: nearly all actives have a fitted effect of over 40% in size
# SW480 rereplic: inducers of DNA re-replication in SW480 colon cancer cells. SW480 DNA re-replication, Hoechst DNA content imaging, 48 h. 340,000 compounds, 1.8% hits. AID 624297. Potency, µM (doses to about 46.1 µM), usual class: activators; also: nearly all actives have a fitted effect of over 55% in size
#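 250 cells/well; 23 nL cpd via pin tool; 48 hr, 37 C, 5% CO2; Hoechst 40 min; imager read of total nuclear intensity, ex 405/em 500-530 nm.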
# PINK1 expr mod: PINK1 expression modulation | Potency, µM (doses to about 76.6 µM), most hits filed as activators | AID 624263 | 410,000 compounds, 0.2% hits | PINK1 immunofluorescence, high-content cytometry, 24 h; active = well fitted activation curve with a large enough effect; inconclusive = small, poorly fitted or top-dose-only effect; cell line not stated here; also: nearly all actives have a fitted effect of over 65% in size
#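 Stable cell line, 250 cells/well, 12 h attachment; compounds pinned at 5 concentrations, 24 h; CCCP control. Fixed with nuclear dye, primary antibodies 12 h at 10 degrees C, secondary plus cell stain; laser-scanning cytometer read.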
# MCF10A rereplic: inducers of DNA re-replication in MCF 10A breast cells; MCF 10A DNA re-replication, Hoechst nuclear intensity, 48 h; Potency, µM (series often up to 46.1 µM), most hits filed as activators; 350,000 compounds, 2.9% hits; AID 624296; also: nearly all actives have a fitted effect of over 50% in size
# A number is an active result; i = inactive; ? = inconclusive; nt = no result given; [ ] = dose if it differs, or a comment. Unless noted, calls follow the shape of the dose curve; as a rule, active = well fitted curve in the direction sought with a large enough effect; inconclusive = small, poorly fitted or top-dose-only effect, or another doubt; inactive = no such curve, though single readings can be large; an effect the other way counts as inactive or inconclusive.
SMILES,IL1B secr inh,ATXN2 expr inh,ATXN viability,SW480 rereplic,PINK1 expr mod,MCF10A rereplic
Cc1c(C(=O)O)sc2nc(/C=C/c3cccc(O)c3)[nH]c(=O)c12,i,i,i,?,i,7.3µM
Cc1ccc(C)c(CN2CCc3nnc(CNC(=O)c4cc(C)oc4C)n3CC2)c1,nt,nt,?,nt,i,nt
CCc1ccccc1NC(=O)C(=O)NCC(c1cccnc1)N1CCN(c2ccccc2F)CC1 (stereo unspecified),nt,nt,nt,nt,i,nt
COc1ccc(CNc2nc(-c3ccc(OC)cc3)cc(C(F)(F)F)n2)cc1,nt,i,i,nt,i,nt
CCOC(=O)Nc1sc2c(c1C#N)CCCC2,i,i,?,i,i,i
COc1cc(-c2nnn(CC(=O)Nc3ccc(OC(F)(F)F)cc3)n2)cc(OC)c1OC,nt,i,i,nt,i,nt
CCN(C(=O)CSc1nc2n[nH]c(C)c2c(=N)n1-c1ccc(Cl)c(C)c1)c1cccc(C)c1,?,nt,?,?,i,8.2µM
Clc1ccccc1/C=N/NC1=Nc2cccc3cccc1c23,i,i,13µM,?,?,?
O=C(C1=C[C@H](c2ccccc2)C[C@H](OCc2ccc(CO)cc2)O1)N1CCN(Cc2ccc3c(c2)OCO3)CC1,-52.7,?,?,i[9.22 µM],i,?
COc1cc(C)c(C(C)C)cc1S(=O)(=O)n1cnc(C)c1,i,i,i,5.2µM,i,?
COc1ccc(C(=O)Nc2ccc(C(=O)Nc3cccc(C)c3)cc2)cc1,i,?,10µM,?,?,i
CCN(CC)CCP(=O)(c1ccccc1)c1ccccc1,i,i,i,?,i,9.2µM
CCOC(=O)[C@]12CCC=C1N(Cc1ccccc1)C(=O)[C@H](CC(=O)NCc1cccc(C(F)(F)F)c1)C2,?,?,?,nt,i,nt
Clc1ccc2nc(COc3ccccc3)[nH]c2c1,i,i,i,7.3µM,i,3.3µM
COc1ccc(C#Cc2cnc(Cl)c3cncnc23)cc1OC,nt,nt,nt,nt,i,nt
Cn1c(SCc2c(F)cccc2Cl)nc2c(c1=O)SCC2,-59,i,i,i,i,?
COC(=O)c1cc2oc3ccccc3c2n1Cc1c(F)cccc1Cl,nt,nt,nt,nt,i,nt
CCOC(=O)C1(C)CCCN(C(=O)c2cc(F)ccc2C)C1 (stereo unspecified),i,i,i,nt,i,nt
Cc1ccc(C(NC(=O)NC(C)c2ccccc2)C(Cl)(Cl)Cl)cc1F (stereo unspecified),-62,?,?,?,i,15µM
Cc1cccc(C)c1OCc1nc2c3cnn(-c4ccccc4Br)c3ncn2n1,nt,nt,nt,nt,i,nt
O=c1cc(-c2ccccc2Cl)oc2cc(O)cc(O)c12,i,i,i,i,i,?
COc1ccc(OC)c(-c2csc(-c3c(N)c(C(=O)c4ccc(Cl)cc4)n4ccccc34)n2)c1,nt,i,i,nt,i,nt
COc1ccc(Cn2ccnc2SCC(=O)Nc2ccc(F)cc2F)cc1,i,nt,i,nt,i,nt
Cc1cc(Nc2ccccc2C(=O)O)n(-c2cccc(Cl)c2)n1,i,nt,i,5.17µM,i,i
Cc1ccc2c(c1)C(O)(CC(=O)/C=C/C=C/c1ccccc1)C(=O)N2 (stereo unspecified),-56,i,i,i,i,?
SMILES,IL1B secr inh,ATXN2 expr inh,ATXN viability,SW480 rereplic,PINK1 expr mod,MCF10A rereplic
CCOC(=O)Cn1nc(N2CCN(c3ccc(F)cc3)CC2)ccc1=O,nt,i,?,nt,i,nt
CCN(CC)c1ccc2cc(C(=O)c3cccs3)c(=O)oc2c1,-52.0,i,nt,nt,i,nt
S=c1[nH]cnc2sc(Nc3ccccc3)nc12,i,nt,11µM,?,i,i
C=C1C(=O)O[C@H]2[C@H]1[C@H](OC(=O)/C(C)=C\C)C[C@]1(CO1)[C@@H]1[C@H](OC(C)=O)C=C(C)[C@]21O,-104,i,?,?,i,3.3µM
CCOc1ccc(C(=O)NC2CC(=O)N(c3ccc(C)cc3)C2)cc1OCC (stereo unspecified),nt,nt,nt,nt,i,nt
Oc1c(CN2CCCCC2)cc(COCc2ccccc2)c2cccnc12,-105.0,3.16µM,?,3.16µM,i,16.4µM
C=C(C)[C@@H]1CC[C@]2(C)CC[C@]3(C)[C@H](CC[C@@H]4[C@@]5(C)CC[C@H](O)C(C)(C)[C@H]5CC[C@]43C)[C@@H]12,nt,i,nt,nt,nt,nt
CCCOc1ccc(C(=O)NC(=S)N2CCN(c3cc4c(cc3F)c(=O)c(C(=O)O)cn4CC)CC2)cc1,i,i,i,i,35µM,i
Cc1ccc(C)c(NC(=O)CC2NCCNC2=O)c1 (stereo unspecified),nt,i,i,nt,i,nt
COc1cc(=O)n2c(c1C(=O)NCc1cccc(F)c1)CCN(Cc1cccnc1)CC2,nt,nt,i,nt,i,nt
Cc1nc(C)c(C(=O)Nc2ccc(Oc3ccccc3)cc2)o1,i,i,i,i,5.62µM,i
Cc1ccc2c(c1)c1c3n2CCN[C@H]3CCC1,nt,nt,i,i,nt,?
Cc1c(C)n(Cc2ccccc2)c2ccc(C(=O)N3CCN(c4ccccc4F)CC3)cc12,nt,nt,nt,nt,i,nt
COC(=O)[C@@H]1[C@H]2C[C@@H]3c4[nH]c5ccccc5c4CCN3C[C@@H]2CC[C@@H]1O,nt,i,nt,nt,nt,nt
COc1ccc(-c2nc3cc(C)ccn3c2NCC2CCCO2)cc1OC (stereo unspecified),i,i,i,i,i,i
O=C(CCCN1C(=O)/C(=C/c2ccccc2Cl)SC1=S)Nc1ccccn1,-81.4,16.8µM,i,i,i,?
CCC1C(=O)NCCN1Cc1ccc2c(c1)CN(Cc1cccn1-c1ccc(Cl)cn1)CCO2 (stereo unspecified),nt,nt,i,nt,i,nt
CCNC(=O)c1cccc(NC(=O)c2cc(C3CC3)nc3c2cnn3C(C)C)c1,i,i,i,i,i,i
CCCCCCCC/C=C/C(=O)O,nt,i,i,nt,nt,nt
Cc1onc(-c2ccccc2)c1C(=O)Cl,nt,i,i,nt,nt,nt
CCOC(=O)c1ccc(NC(=O)C(CC)Sc2nc3ncccc3[nH]2)cc1 (stereo unspecified),nt,nt,nt,nt,i,nt
CCn1c2ccc(OC)cc2c2nc3ccccc3nc21,i,i,i,i,i,i
Cc1ccc(NCc2cccc(B(O)O)c2)cc1,-95,i,i,?,i,i
COc1cc(/C=N/Nc2nc3ccccc3[nH]2)ccc1O,-105,i,i,i,i,i
